52 molecules from PubChem BioAssay (NCATS) can be followed below.

A number with no mark means an inactive call. For some assays here: Measured potencies and affinities stand elsewhere. Activity calls are given as the source filed them. How the calls were made is not given here.

For test [1] the following is noted: Ebola virus entry assay, green fluorescence channel.
The conditions of test [2]: Ebola virus entry assay, blue channel fluorescence.
For test [3] the following is noted: Ebola virus entry assay, ratio channel.
The conditions of test [4]: Ebola virus entry assay, green channel fluorescence.
The conditions of test [5]: Ebola virus entry assay, reporter ratio channel; Channel type: primary.
The conditions of test [6]: Ebola virus entry assay, blue channel (ratio component).

One may read the AC50 as the concentration giving half of the maximal activity seen.
Wherever efficacy is given: 0% is about no effect.

As for `CCOC(=O)c1ccc(OC(=O)CCCCCN=C(N)N)cc1`, the efficacy in test [1] was -11.5%. For the same molecule, the outcome in test [2], in test [3], in test [4] and in test [5] was inactive.
With `CC1(c2ccccc2)OC(C(=O)O)=CC1=O` (stereo not drawn), in test [1], the efficacy was -18.5%. In addition, the call in test [2], in test [3], in test [4] and in test [5] was inactive.
As to `CCCCc1cc2ccccc2c(OCCN(C)C)n1`, the efficacy in test [1] was -77.9%. For the same molecule, the AC50 in test [2] is 8.91 µM (active); in test [3] it was 7.08 µM (active); in test [5], 7.08 µM (active). Moreover, the molecule was classed as inactive in test [4].
`O=C(O)Cc1ccc(CCNS(=O)(=O)c2ccc(Cl)cc2)cc1`: in test [1], the efficacy was 18.5%. The molecule was classed as inactive in test [2], in test [3], in test [4] and in test [5].
`Cc1cc(CC(=O)O)n(C)c1C(=O)c1ccc(Cl)cc1`: the efficacy in test [1] was 24%. For the same molecule, the call in test [2], in test [3], in test [4] and in test [5] was inactive.
Take `C[C@]12CC[C@@H]3c4ccc(O)cc4CC[C@H]3[C@@H]1CCC2=O`: the efficacy in test [1] is 55%. The AC50 in test [2] was 3.55 µM (active); in test [3], 10 µM (active); in test [5], 10 µM (active). Also, the molecule was called inactive in test [4].
In the case of `Cc1cc2nc3ccc(=[N+](C)C)cc-3sc2cc1N`, the efficacy in test [1] was -32.6%. Further, the AC50 in test [2] is 39.8 µM (active). The outcome in test [3], in test [4] and in test [5] was inactive.
Take `Clc1ccccc1C(c1ccccc1)(c1ccccc1)n1ccnc1`: the efficacy in test [1] was 24.5%. The concentration at half-maximal activity (AC50) in test [2] and in test [5] was 39.8 µM (active) in each case. The outcome in test [3] and in test [4] was inactive.
`C=CCOc1cc(Cl)ccc1C(=O)NCCN(CC)CC`: the efficacy in test [1] was -28.4%. The half-maximal activity concentration (AC50) is 14.1 µM (active) in test [2], 15.8 µM (active) in test [3] and 15.8 µM (active) in test [5]. Moreover, the outcome in test [4] was inactive.
As for `Cc1cccc(OCC(O)CNC(C)(C)C)c1C` (stereo not drawn), the efficacy in test [1] is -12.5%. Moreover, the AC50 in test [2] and in test [5] was 39.8 µM (active) in each case. For the same molecule, the result in test [3] and in test [4] was inactive.
Consider `CCOC(=O)c1c(N)sc2c1CCN(Cc1ccccc1)C2`, for which the efficacy in test [1] was 21.5%. The call in test [2], in test [3], in test [4] and in test [5] was inactive.
Regarding `COc1ccccc1N1CCN(CCCNc2cc(=O)n(C)c(=O)n2C)CC1`, the efficacy in test [1] was 43.6%. Also, the AC50 is 28.2 µM (active) in test [2] and 39.8 µM (active) in test [5]. Also, the result in test [3] and in test [4] was inactive.
On to `CCc1cc2cc(OC)c(OC)cc2c(Cc2ccccc2)n1`, for which, in test [1], the efficacy was 32.1%. For the same molecule, the AC50 was 25.1 µM (active) in test [2] and 31.6 µM (active) in test [5]. The outcome in test [3] and in test [4] was inactive.
As to `CCOC(=O)[C@H](CCc1ccccc1)N[C@H]1CS[C@H](c2cccs2)CN(CC(=O)O)C1=O`, the efficacy in test [1] is 24%. Further, the result in test [2], in test [3], in test [4] and in test [5] was inactive.
Turning to `CC[C@H]1CN2CCc3cc(OC)c(OC)cc3[C@@H]2C[C@@H]1C[C@H]1NCCc2cc(OC)c(OC)cc21`, in test [1], the efficacy is 58.8%. The AC50 in test [2], in test [3] and in test [5] was 17.8 µM (active) each time. In test [4], the result was inactive.
Turning to `NC(N)=N/N=C/c1c(Cl)cccc1Cl`, the efficacy in test [1] was -12.6%. The AC50 in test [2], in test [3] and in test [5] was 28.2 µM (active) in each case. The call in test [4] was inactive.
On to `CC(C)OC(=O)C(C(=O)OC(C)C)=C1SC=CS1`, for which the efficacy in test [1] was -38.6%. Moreover, the AC50 in test [2] was 39.8 µM (active). Moreover, the outcome in test [3], in test [4] and in test [5] was inactive.
For the molecule `C[C@]12CC[C@@H]3c4ccc(O)cc4CC[C@H]3[C@@H]1C[C@@H](O)[C@@H]2O`, the efficacy in test [1] is -24.2%. The AC50 in test [2] was 20 µM (active); in test [5] it was 35.5 µM (active). In addition, the outcome in test [3] and in test [4] was inactive.
As for `CCOc1ccc2nc(S(N)(=O)=O)sc2c1`, the efficacy in test [1] is 31.6%. Besides, the outcome in test [2], in test [3], in test [4] and in test [5] was inactive.
Take `O=C(NCCCN1CCOCC1)c1ccc(Cl)cc1`: in test [1], the efficacy is -12.2%. Moreover, the outcome in test [2], in test [3], in test [4], in test [5] and in test [6] was inactive.
On to `CCCCCCCCCCCCOS(=O)(=O)O`, for which, in test [1], the efficacy was -26.4%. In addition, the molecule was classed as inactive in test [2], in test [3], in test [4], in test [5] and in test [6].
`CCOc1ccc(NC(C)=O)cc1`: the efficacy in test [1] is -22.6%. Moreover, the molecule was called inactive in test [2], in test [3], in test [4], in test [5] and in test [6].
In the case of `CC(=O)N1C[C@H](O)C[C@H]1C(=O)O`, the efficacy in test [1] was 24.5%. Moreover, the result in test [2], in test [3], in test [4], in test [5] and in test [6] was inactive.
Regarding `COc1ccc2c(c1OC)C(=O)O[C@@H]2[C@H]1c2c(cc3c(c2OC)OCO3)CCN1C`, the efficacy in test [1] is -21%. Further, the call in test [2], in test [3], in test [4], in test [5] and in test [6] was inactive.
On to `CC(=O)OCC1=C(C(=O)O)N2C(=O)[C@@H](NC(=O)CSc3ccncc3)[C@H]2SC1`, for which the efficacy in test [1] is -6.58%. Besides, the result in test [2], in test [3], in test [4], in test [5] and in test [6] was inactive.
As for `O=C(O)CCC(=O)Nc1ccc(S(=O)(=O)Nc2nccs2)cc1`, the efficacy in test [1] was -34.8%. Also, the molecule was called inactive in test [2], in test [3], in test [4], in test [5] and in test [6].
Consider `CC(C)CCCC(C)N` (stereo not drawn), for which, in test [1], the efficacy was -16.5%. The call in test [2], in test [3], in test [4], in test [5] and in test [6] was inactive.
On to `CCN(CC)CCN`, for which, in test [1], the efficacy was -14.9%. In addition, the outcome in test [2], in test [3], in test [4], in test [5] and in test [6] was inactive.
In the case of `Cc1ncc([N+](=O)[O-])n1C`, the efficacy in test [1] is 20.2%. The molecule was called inactive in test [2], in test [3], in test [4], in test [5] and in test [6].
For the molecule `O=c1[nH]c(=O)c2ccccc2o1`, the efficacy in test [1] is 15%. Moreover, the call in test [2], in test [3], in test [4], in test [5] and in test [6] was inactive.
In the case of `CC(C)Cc1ccc(C(C)C(=O)OCc2ccccn2)cc1` (stereo not drawn), the efficacy in test [1] is -17.6%. For the same molecule, the molecule was called inactive in test [2], in test [3], in test [4], in test [5] and in test [6].
Turning to `Nc1nc(=O)n([C@@H]2O[C@H](CO)[C@@H](O)[C@@H]2F)cc1I`, the efficacy in test [1] is -12.8%. Further, the call in test [2], in test [3], in test [4], in test [5] and in test [6] was inactive.
`C[N+](C)(C)CCOC(=O)CCC(=O)OCC[N+](C)(C)C`: the efficacy in test [1] is 18.3%. The result in test [2], in test [3], in test [4], in test [5] and in test [6] was inactive.
As for `C#CCN(C)Cc1ccccc1`, in test [1], the efficacy is -14.7%. The molecule was classed as inactive in test [2], in test [3], in test [4], in test [5] and in test [6].
As to `CCCc1ncc(C[n+]2ccccc2C)c(N)n1`, in test [1], the efficacy was -20.5%. Also, the molecule was classed as inactive in test [2], in test [3], in test [4], in test [5] and in test [6].
In the case of `CCCSS/C(CCO)=C(\C)N(C=O)Cc1cnc(C)nc1N`, the efficacy in test [1] was -15.5%. In addition, the outcome in test [2], in test [3], in test [4], in test [5] and in test [6] was inactive.
For the molecule `O=C1Nc2cc(Cl)ccc2Oc2ccccc21`, the efficacy in test [1] is -23%. In addition, the call in test [2], in test [3], in test [4], in test [5] and in test [6] was inactive.
Turning to `NC(=O)C1(N2CCCCC2)CCN(CCCC(=O)c2ccc(F)cc2)CC1`, in test [1], the efficacy is 25.9%. The call in test [2], in test [3], in test [4], in test [5] and in test [6] was inactive.
For `CCN(CC)CC1CCCCN1CC(=O)N1c2ccccc2C(=O)Nc2cccnc21` (stereo not drawn), the efficacy in test [1] is 31.3%. Further, the molecule was called inactive in test [2], in test [3], in test [4], in test [5] and in test [6].
Take `C[N+]12CCC(CC1)C(OC(=O)C(O)(c1ccccc1)c1ccccc1)C2` (stereo not drawn): in test [1], the efficacy was 11.2%. In addition, the call in test [2], in test [3], in test [4], in test [5] and in test [6] was inactive.
Take `COc1cc(C(=O)NCCCCCC(=O)O)cc(OC)c1OC`: the efficacy in test [1] is -33.5%. Also, the result in test [2], in test [3], in test [4], in test [5] and in test [6] was inactive.
For `CCOc1c(N2CCOCC2)cnn(C)c1=O`, the efficacy in test [1] was -16.1%. Also, the molecule was called inactive in test [2], in test [3], in test [4], in test [5] and in test [6].
For the molecule `COc1cc2[nH]c(=O)[nH]c(=O)c2cc1OC`, in test [1], the efficacy was 23.8%. The outcome in test [2], in test [3], in test [4], in test [5] and in test [6] was inactive.
For `Cc1ccc(S(=O)(=O)NC(=O)NC2CCCC2)cc1`, the efficacy in test [1] was -11.6%. In addition, the molecule was classed as inactive in test [2], in test [3], in test [4], in test [5] and in test [6].
As for `COCCc1ccc(OCC(O)CNC(C)C)cc1` (stereo not drawn), in test [1], the efficacy is -31.6%. Moreover, the result in test [2], in test [3], in test [4], in test [5] and in test [6] was inactive.
In the case of `CCCNC(C)(C)COC(=O)c1ccccc1`, in test [1], the efficacy is -21%. For the same molecule, the outcome in test [2], in test [3], in test [4], in test [5] and in test [6] was inactive.
With `C[C@@H]1C[C@H]2[C@@H]3CCC4=CC(=O)C=C[C@]4(C)[C@@]3(F)[C@@H](O)C[C@]2(C)[C@H]1C(=O)CO`, in test [1], the efficacy was 20.4%. Moreover, the molecule was classed as inactive in test [2], in test [3], in test [4], in test [5] and in test [6].
For `Cc1cccc(C)c1NC(=O)CN1CCCC1`, the efficacy in test [1] was 18.6%. In addition, the outcome in test [2], in test [3], in test [4], in test [5] and in test [6] was inactive.
As for `CCOCC(O)COc1ccc(NC(=O)CC[S+](C)C)cc1` (stereo not drawn), the efficacy in test [1] was -21.6%. The outcome in test [2], in test [3], in test [4], in test [5] and in test [6] was inactive.
As to `O=C1c2ccccc2C(=O)C1c1ccc(Br)cc1`, the efficacy in test [1] is -9.92%. Besides, the molecule was called inactive in test [2], in test [3], in test [4], in test [5] and in test [6].
As for `CN(C)C(=O)Oc1cccc([N+](C)(C)C)c1`, the efficacy in test [1] was -10.1%. The call in test [2], in test [3], in test [4], in test [5] and in test [6] was inactive.
On to `Cc1cc(O)c(C)c(C)c1O`, for which the efficacy in test [1] is -20.2%. Moreover, the call in test [2], in test [3], in test [4], in test [5] and in test [6] was inactive.
